System: PC9
Assay: area under confluence curve of compound monotherapy; compare to DMSO control AUC of the same experiment (AUC (confluence x time, arbitrary))
Description: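 compare to DMSO control AUC of the same experiment; Monotherapy arm of the osimertinib DTP screen: EGFR-mutant NSCLC cells were treated with the test compound alone at a fixed dose (highest dose with <50% inhibition of parental cells, or 1 uM), then switched to drug-free medium at the DTP stage. IncuCyte confluence was tracked and AUC computed in Prism. AUC scale depends on experiment duration, so each row carries the same-experiment DMSO control AUC (monotherapy activity = DMSO AUC minus monotherapy AUC). The monotherapy value is shared between screen formats.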

[1] = 1000 nM, DMSO control AUC in same experiment: 22064
[2] = 1000 nM, DMSO control AUC in same experiment: 26668
[3] = 1000 nM, DMSO control AUC in same experiment: 30604
[4] = 1000 nM, DMSO control AUC in same experiment: 28684
[5] = 1000 nM, DMSO control AUC in same experiment: 43316

**Q.** Which results are given for `Cc1nc(-c2nc(-c3ccc(OC(F)(F)F)cc3)no2)nn1Cc1cccc(N2CCC(S(C)(=O)=O)CC2)c1`?
**A.** area under confluence curve (10 nM, DMSO control AUC in same experiment: 18385): 18100; area under confluence curve (10 nM, DMSO control AUC in same experiment: 19076): 18900

**Q.** With `C[C@@]1(C(=O)Nc2ccc(F)nc2)CCCN1c1nc(Nc2cc(C3CC3)n[nH]2)c2cccn2n1` as the compound, how does the “area under confluence curve” value (100 nM, DMSO control AUC in same experiment: 21341) read?
**A.** 20100

**Q.** What about the “area under confluence curve” value (100 nM, DMSO control AUC in same experiment: 30580) of the same compound?
**A.** 30100

**Q.** And the “area under confluence curve” value (100 nM, DMSO control AUC in same experiment: 49143)?
**A.** 48900

**Q.** `COC(=O)c1ccc([C@H]2c3[nH]c4ccccc4c3C[C@H](C(=O)OC)N2C(=O)CCl)cc1` was tested. Which “area under confluence curve” value (100 nM, DMSO control AUC in same experiment: 27958) did it give?
**A.** 27800

**Q.** What about the “area under confluence curve” value (100 nM, DMSO control AUC in same experiment: 30326) of the same compound?
**A.** 27300

**Q.** What about the “area under confluence curve” value (100 nM, DMSO control AUC in same experiment: 45737) of the same compound?
**A.** 46100

**Q.** What does the source list for `CCN1CCN(Cc2ccc(Nc3ncc(F)c(-c4cc(F)c5nc(C)n(C(C)C)c5c4)n3)nc2)CC1` [Abemaciclib]?
**A.** area under confluence curve (100 nM, DMSO control AUC in same experiment: 28684): 28400; area under confluence curve (100 nM, DMSO control AUC in same experiment: 30578): 29700; area under confluence curve (100 nM, DMSO control AUC in same experiment: 88996): 88400

**Q.** Which “area under confluence curve” value (100 nM, DMSO control AUC in same experiment: 31219) does the source give for `COC[C@H]1Cn2cc(-c3nc(Nc4ccnn4C)ncc3C)nc2C(=O)N1Cc1ccc(F)c(F)c1` here?
**A.** 30900

**Q.** And the “area under confluence curve” value (100 nM, DMSO control AUC in same experiment: 49189)?
**A.** 46200

**Q.** For `O=C(NC[C@H](O)CN1CCc2ccccc2C1)c1ccnc(NC2CCC2)c1`, which “area under confluence curve” value (100 nM, DMSO control AUC in same experiment: 44384) is on record?
**A.** 43300

**Q.** `CN(C)CCCOc1ccc(-c2ccc3ncc4c(c3c2)n(C2CCOCC2)c(=O)n4C)cn1` was tested. Which “area under confluence curve” value (300 nM, DMSO control AUC in same experiment: 22064) did it give?
**A.** 22000

**Q.** And the “area under confluence curve” value (300 nM, DMSO control AUC in same experiment: 29563)?
**A.** 30100

**Q.** And the “area under confluence curve” value (300 nM, DMSO control AUC in same experiment: 30604)?
**A.** 30300

**Q.** For `Cc1c[nH]c2nc(Nc3ccc(N4CCN(C)CC4)c(F)c3)nc(-c3cccc(CC#N)c3)c12`, which “area under confluence curve” value (300 nM, DMSO control AUC in same experiment: 28684) is on record?
**A.** 21400

**Q.** And the “area under confluence curve” value (300 nM, DMSO control AUC in same experiment: 30008)?
**A.** 29700

**Q.** And the “area under confluence curve” value (300 nM, DMSO control AUC in same experiment: 43316)?
**A.** 33700

**Q.** `Oc1nc(-c2ccc(C(F)(F)F)cc2)nc2c1CSCC2` was tested. Which “area under confluence curve” value (300 nM, DMSO control AUC in same experiment: 49143) did it give?
**A.** 49300

**Q.** Which “area under confluence curve” value (300 nM, DMSO control AUC in same experiment: 88996) does the source give for `CN(C)C(=O)c1cc2cnc(Nc3ccc(N4CCNCC4)cn3)nc2n1C1CCCC1` [Ribociclib] here?
**A.** 88200

**Q.** Which results are given for `Cc1cccc(-c2[nH]c(C(C)(C)C)nc2-c2ccc3nccnc3c2)n1`?
**A.** area under confluence curve (1000 nM, DMSO control AUC in same experiment: 20567): 20400; area under confluence curve [1]: 21700

**Q.** Which “area under confluence curve” value (1000 nM, DMSO control AUC in same experiment: 21594) does the source give for `COc1cc(CCc2cc(NC(=O)c3ccc(N4CC(C)NC(C)C4)cc3)n[nH]2)cc(OC)c1` (stereo not given) here?
**A.** 20200

**Q.** And the “area under confluence curve” value [2]?
**A.** 28200

**Q.** With `C[C@@H]1COCCN1c1cc(C2([S@](C)(=N)=O)CC2)nc(-c2cc[nH]c3nccc2-3)n1` as the compound, how does the “area under confluence curve” value [1] read?
**A.** 21700

**Q.** And the “area under confluence curve” value [3]?
**A.** 30800

**Q.** What does the source list for `COc1ccc(CCc2nc3cc(-c4c(C)noc4C)ccc3n2C[C@H](C)N2CCOCC2)cc1Cl`?
**A.** area under confluence curve [2]: 28400; area under confluence curve (1000 nM, DMSO control AUC in same experiment: 48219): 49000; area under confluence curve (1000 nM, DMSO control AUC in same experiment: 72888): 72800

**Q.** What does the source list for `C[C@@H](Nc1cc(F)cc(F)c1)c1cc(C(=O)N(C)C)cc2c(=O)cc(N3CCOCC3)oc12`?
**A.** area under confluence curve [4]: 28100; area under confluence curve (1000 nM, DMSO control AUC in same experiment: 30578): 29100; area under confluence curve (1000 nM, DMSO control AUC in same experiment: 30580): 28800; area under confluence curve [5]: 42700

**Q.** How did the “area under confluence curve” value [4] turn out when `CCn1nc(C2CCN(C(=O)CCO)CC2)nc1-c1cnc(N)c(-c2nnc(C(C)(C)C)o2)n1` was run?
**A.** 28000

**Q.** What about the “area under confluence curve” value [5] of the same compound?
**A.** 43000

**Q.** For `CS(=O)(=O)CCNCc1ccc(-c2ccc3ncnc(Nc4ccc(OCc5cccc(F)c5)c(Cl)c4)c3c2)o1` [Lapatinib], which “area under confluence curve” value (1000 nM, DMSO control AUC in same experiment: 29345) is on record?
**A.** 20900

**Q.** How did the “area under confluence curve” value [3] turn out when `Cc1cc2ncnn2cc1Nc1ncc2c(n1)n(C1CCOCC1)c(=O)n2C` was run?
**A.** 30500

**Q.** With `Cc1onc(C(=O)N2CCN(C(c3ccc(Cl)cc3)c3ccc(Cl)cc3)CC2)c1[N+](=O)[O-]` as the compound, how does the “area under confluence curve” value (1000 nM, DMSO control AUC in same experiment: 45737) read?
**A.** 46500

From the supplement of paper PMC9794691
